Here are results for four compounds from PubChem BioAssay (EPA / NIEHS).

Inconclusive results are not listed. Activity calls are given as the source filed them. How the source made its calls, unless noted: active means hit-call score of the fitted dose curve at least 0.9, where 1 is the maximum; inconclusive means response in the unintended direction; inactive means score below 0.9.

Test [1] can be described thus: CEETOX_H295R_TESTO_noMTC: CeeTox H295R High-throughput Steroidogenesis Assay for Testosterone (TESTO), maximum tolerated concentration (MTC) filtered results only (AID 2283924; active means hit-call score of the fitted dose curve at least 0.9, where 1 is the maximum; inactive means score below 0.9). The settings on record: actives raise or lower the signal. A digest of the protocol:
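H295R cells prestimulated 48 h with 10 uM forskolin, then exposed 48 h to chemicals in 0.1% DMSO final. Testosterone in medium quantified by MTBE extraction and HPLC-MS/MS; bidirectional fit versus DMSO, concentrations […] filtered by MTT-based maximum tolerated concentration.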

The target of test [2] is PGR (gene 5241) (UniProt P06401). As to the kind of experiment: TOX21_PR_BLA_Followup_Agonist_ratio: Tox21 HEK293 Progesterone Receptor (PR) Agonism Beta-lactamase Follow-Up Assay, Ratio (AID 2283933). Put shortly:
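HEK293T PR-UAS-bla, 2% CS-FBS; 6 hr preincubation, cpd/DMSO pinned, 16 hr 37C/5% CO2; LiveBLAzer B/G 2 hr RT; FRET ch2/ch1 ratio, agonist direction vs DMSO. Viability by CellTiter-Glo in same wells.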

The target is the same in test [3]. As to the kind of experiment: TOX21_PR_BLA_Followup_Antagonist_ratio: Tox21 HEK293 Progesterone Receptor (PR) Antagonism Beta-lactamase Follow-Up Assay, Ratio (AID 2283934).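 Further: PR-UAS-bla HEK293T cells stimulated with 1 nM R5020 agonist for 16 hr.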 The method, then:
TOX21_PR_BLA_Followup is a secondary assay for specificity for the TOX21_PR_BLA_Agonist assay. To differentiate true PR agonists from cytotoxic substances, this follow up assay is multiplexed with a cell viability assay. The compounds were also tested for auto fluorescence that may interfere with the biological target readout resulting in potential false positives and/or negatives. To identify the compounds that stimulate PR signaling, a PR-UAS-bla GripTite cell line i.e. PR-UAS-bla HEK293T (Invitrogen, Carlsbad, CA, USA) containing a beta-lactamase reporter gene under the control of an UAS response element was used to screen Tox21 10K compound library. […] TOX21_PR_BLA_Followup_Antagonist_ratio is an assay readout measuring reporter gene via receptor activity and designed using inducible reporter (beta lactamase induction) detected with GAL4 b-lactamase reporter gene. The signal is derived from the ratio of cleaved (ch2) to uncleaved (ch1) reporter gene substrate used as the measure of target activity.Data from the assay component TOX21_PR_BLA_Followup_Antagonist_ratio was analyzed into 1 assay endpoint. This assay endpoint, TOX21_PR_BLA_Followup_Antagonist_ratio, was analyzed in the positive analysis fitting direction relative to DMSO as the negative control and baseline of activity. […]

Test [4] can be described thus: TOX21_PR_BLA_Followup_Agonist_viability: Viability Assessment in the Tox21 HEK293 Progesterone Receptor (PR) Agonism Beta-lactamase Follow-Up Assay (AID 2283935).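 Further: cells exposed to compound for 16 hr at 37 °C; signal loss means lower viability so actives are cytotoxic.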 A digest of the protocol: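 HEK293T PR-UAS-bla, 3,000 cells/well, 2% CS-FBS; 6 hr pre-incubation; cpd in DMSO, 16 hr 37C; LiveBLAzer 2 hr RT, then CellTiter-Glo 30 min RT, luminescence. Decrease = lost viability.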

Test [5] is described as follows: TOX21_PR_BLA_Followup_Antagonist_viability: Viability Assessment in the Tox21 HEK293 Progesterone Receptor (PR) Antagonism Beta-lactamase Follow-Up Assay (AID 2283936).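 Further: hits lower the luminescence signal meaning cytotoxicity.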 A digest of the protocol: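 PR-UAS-bla HEK293T cells (3,000/well, 2% charcoal-stripped FBS) given compound plus R5020 agonist, 16 h at 37C. CellTiter-Glo added after bla read, 30 min at room temperature; luminescence loss indicates cytotoxicity.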

Test [6] addresses PGR (gene 5241) (UniProt P06401). As to the kind of experiment: TOX21_PR_LUC_Followup_Agonist: Tox21 HEK293 Progesterone Receptor (PR) Agonism Luciferase Follow-Up Assay (AID 2283937; active means hit-call score of the fitted dose curve at least 0.9, where 1 is the maximum; inactive means score below 0.9). A digest of the protocol:
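Cells: HEK293-PR-A-luc, 3,000/well, 10% charcoal-stripped FBS assay medium. Compound added after 5 h; 16 h, 37C, 0% CO2. ONE-Glo luciferase, luminescence. Positive fit vs DMSO.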

Test [7] has the same target. The experiment in a line: TOX21_PR_LUC_Followup_Antagonist: Tox21 HEK293 Progesterone Receptor (PR) Antagonism Luciferase Follow-Up Assay (AID 2283938).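 Further: curve fitted upward as signal gain over DMSO baseline despite antagonist label.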 A digest of the protocol:
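Cells are grown 5 days in charcoal-stripped-FBS assay medium, plated, left 5 h, then dosed with compound and incubated 16 h. ONE-Glo reagent is added and luminescence read after 30 min.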

Test [8] is described as follows: TOX21_PR_LUC_Followup_Antagonist_viability: Viability Assessment in the Tox21 HEK293 Progesterone Receptor (PR) Antagonism Luciferase Follow-Up Assay (AID 2283940). A digest of the protocol: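 Multiplexed viability counter-screen: after 5 days in charcoal-stripped-FBS medium, HEK293-PR-A-luc cells are plated, pinned with DMSO-dissolved compounds for 16 h at 37C, and ATP content is quantified luminescently via CellTiter-Glo.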

Test [9] in a line: TOX21_PR_LUC_Followup_Agonist_viability: Viability Assessment in the Tox21 HEK293 Progesterone Receptor (PR) Agonism Luciferase Follow-Up Assay (AID 2283941).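 Further: loss of signal means cytotoxicity so actives lower viability.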 Put shortly: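 Cells were kept 5 days in charcoal-stripped serum medium before plating HEK293-PR-A-luc at 3,000 cells/well. After 5 h they received DMSO-dissolved compound and incubated 16 h at 37C. Viability was taken from CellTiter-Glo ATP luminescence.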

Test [10] addresses Thyroid hormone receptor alpha (Rattus norvegicus) + Thyroid hormone receptor beta (Rattus norvegicus) (UniProt P18113+P63059). The experiment in a line: TOX21_TR_LUC_GH3_Agonist_Followup: Tox21 GH3 Thyroid Hormone Receptor Agonism Luciferase Follow-Up Assay (AID 2283939). Put shortly:
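Rat GH3 cells (1,500/well) in serum-free assay medium, treated with 15-point series, 92 uM to 5 nM final, for 24 h at 37C. Luciferase via ONE-Glo luminescence; gain of signal fitted against DMSO, T3 positive control.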

Chain of PGR (gene 5241) (P06401 whole entry, looked up): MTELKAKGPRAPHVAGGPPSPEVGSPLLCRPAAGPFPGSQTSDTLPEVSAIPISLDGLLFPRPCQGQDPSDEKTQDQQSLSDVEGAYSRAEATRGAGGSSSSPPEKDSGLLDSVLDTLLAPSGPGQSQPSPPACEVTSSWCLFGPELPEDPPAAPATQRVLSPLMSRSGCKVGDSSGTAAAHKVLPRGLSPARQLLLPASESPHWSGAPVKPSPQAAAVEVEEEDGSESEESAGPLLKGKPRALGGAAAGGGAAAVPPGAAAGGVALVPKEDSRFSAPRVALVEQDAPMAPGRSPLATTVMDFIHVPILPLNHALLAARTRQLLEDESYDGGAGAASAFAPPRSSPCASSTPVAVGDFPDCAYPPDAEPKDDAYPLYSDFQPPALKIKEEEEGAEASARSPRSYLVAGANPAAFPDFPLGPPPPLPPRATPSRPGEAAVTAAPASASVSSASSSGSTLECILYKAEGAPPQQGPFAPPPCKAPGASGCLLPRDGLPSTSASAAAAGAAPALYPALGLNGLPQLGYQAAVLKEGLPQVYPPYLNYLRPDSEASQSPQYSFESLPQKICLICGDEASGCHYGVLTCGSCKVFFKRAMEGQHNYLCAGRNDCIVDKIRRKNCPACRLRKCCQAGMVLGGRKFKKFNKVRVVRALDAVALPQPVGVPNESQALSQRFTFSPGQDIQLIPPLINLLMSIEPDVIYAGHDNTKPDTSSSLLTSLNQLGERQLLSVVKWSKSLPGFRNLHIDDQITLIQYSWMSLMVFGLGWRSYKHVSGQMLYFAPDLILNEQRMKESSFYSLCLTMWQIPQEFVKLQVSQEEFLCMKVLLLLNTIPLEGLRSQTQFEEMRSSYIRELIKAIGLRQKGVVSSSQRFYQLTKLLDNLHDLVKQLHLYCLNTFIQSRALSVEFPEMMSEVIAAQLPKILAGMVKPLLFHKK
Chain of Thyroid hormone receptor alpha (Rattus norvegicus) + Thyroid hormone receptor beta (Rattus norvegicus) (P63059 whole entry, looked up): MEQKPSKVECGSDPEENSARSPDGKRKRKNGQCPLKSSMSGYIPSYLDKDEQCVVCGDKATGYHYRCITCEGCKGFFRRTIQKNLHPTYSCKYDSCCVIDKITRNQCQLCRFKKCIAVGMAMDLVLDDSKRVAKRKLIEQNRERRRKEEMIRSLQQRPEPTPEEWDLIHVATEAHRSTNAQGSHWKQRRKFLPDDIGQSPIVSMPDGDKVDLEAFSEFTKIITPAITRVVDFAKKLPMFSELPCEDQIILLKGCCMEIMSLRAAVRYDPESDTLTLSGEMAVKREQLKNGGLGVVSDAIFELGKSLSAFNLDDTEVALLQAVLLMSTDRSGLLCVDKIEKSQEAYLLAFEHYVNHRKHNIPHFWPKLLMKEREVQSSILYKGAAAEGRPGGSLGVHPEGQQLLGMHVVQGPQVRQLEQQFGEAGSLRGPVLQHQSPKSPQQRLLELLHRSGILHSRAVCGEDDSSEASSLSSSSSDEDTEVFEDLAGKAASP
Chain of Thyroid hormone receptor alpha (Rattus norvegicus) + Thyroid hormone receptor beta (Rattus norvegicus) (P18113 whole entry, looked up): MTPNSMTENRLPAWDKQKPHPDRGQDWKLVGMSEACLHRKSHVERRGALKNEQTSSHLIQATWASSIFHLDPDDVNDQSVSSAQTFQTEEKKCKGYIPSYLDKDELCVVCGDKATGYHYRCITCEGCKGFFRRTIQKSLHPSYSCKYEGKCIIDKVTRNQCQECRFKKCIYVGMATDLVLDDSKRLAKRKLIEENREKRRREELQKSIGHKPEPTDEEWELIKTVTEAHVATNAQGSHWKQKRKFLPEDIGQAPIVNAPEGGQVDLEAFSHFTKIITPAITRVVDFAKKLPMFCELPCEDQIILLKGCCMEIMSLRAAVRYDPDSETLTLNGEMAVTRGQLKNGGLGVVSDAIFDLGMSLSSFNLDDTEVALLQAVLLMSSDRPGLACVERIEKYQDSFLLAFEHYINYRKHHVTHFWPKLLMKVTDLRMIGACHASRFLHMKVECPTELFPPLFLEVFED

As for `CCCCOC(=O)c1ccccc1C(=O)O`, in test [1], the result was inactive.
`CCC(=O)Nc1ccc(Cl)c(Cl)c1`: the outcome (with PGR (gene 5241) [2]; in the test with PGR (gene 5241) [3]; in test [4]; in test [5]; with PGR (gene 5241) [6]; in the test with PGR (gene 5241) [7]) was inactive. In addition, the compound was called inactive in [8] and in test [9].
As for `CCOP(=S)(OCC)Oc1ccc([N+](=O)[O-])cc1`, the half-maximal activity concentration (AC50) (as a rule, the midpoint of the concentration-response curve, whichever way the signal moves) in the test with PGR (gene 5241) [3] is 3.78 µM (active); with PGR (gene 5241) [7], 4.86 µM (active). Besides, the result in [4], in test [5] and in test [8] was inactive.
Turning to `C[N+]1(C)CCCCC1`, in test [10], the result was inactive.
